# “And” between values parts separate entries of the source, which are not always exact repeats. Equal values may be shown once.
# How the values were obtained:
# Type in all cases: functional
# [1] = target: Solute carrier family 2, facilitated glucose transporter member 1 (Homo sapiens) (UniProt P11166); assay: ST_JUDE_LEISH: Cytotoxicity at 2uM final concentration against transgenic Leishmania Mexicana promastigotes LmGLUT1 that are glucose transport deficient and complemented with the human glucose transporter GLUT1. Activity is measured by DNA content using SYBR green in vitro
# Solute carrier family 2, facilitated glucose transporter member 1 (Homo sapiens), sequence (P11166 whole entry): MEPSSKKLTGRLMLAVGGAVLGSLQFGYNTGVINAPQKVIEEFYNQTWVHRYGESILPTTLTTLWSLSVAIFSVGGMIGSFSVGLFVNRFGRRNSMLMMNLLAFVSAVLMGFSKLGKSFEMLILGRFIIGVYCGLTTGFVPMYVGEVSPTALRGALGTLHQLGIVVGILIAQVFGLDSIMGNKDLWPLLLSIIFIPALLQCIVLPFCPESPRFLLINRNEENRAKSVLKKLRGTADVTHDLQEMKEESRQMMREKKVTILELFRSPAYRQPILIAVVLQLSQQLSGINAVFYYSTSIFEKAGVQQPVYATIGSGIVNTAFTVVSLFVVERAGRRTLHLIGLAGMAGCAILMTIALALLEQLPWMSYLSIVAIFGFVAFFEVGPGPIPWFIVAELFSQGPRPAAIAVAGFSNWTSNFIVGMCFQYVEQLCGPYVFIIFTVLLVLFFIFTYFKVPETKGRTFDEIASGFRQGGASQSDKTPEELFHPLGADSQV
# [2] = target: Hexose transporter 1 (Plasmodium falciparum) (UniProt O97467); assay: ST_JUDE_LEISH: Cytotoxicity at 2uM final concentration against transgenic Leishmania Mexicana promastigotes LmPfHT that are glucose transport deficient and complemented with the Plasmodium falciparum hexose transporter. Activity is measured by DNA content using SYBR green in vitro
# [3] = target: Glucose transporter (Leishmania mexicana) (UniProt O61059); assay: ST_JUDE_LEISH: Cytotoxicity at 2uM final concentration against transgenic Leishmania Mexicana promastigotes LmGT2 that are glucose transport deficient and complemented with the L. Mexicana glucose transporter 2. Activity is measured by DNA content using SYBR green in vitro
Compound,inhibition [1],inhibition [2],inhibition [3]
CC(=O)Nc1ccc(CN2CCC(N(C)c3ccc(NC(=O)c4cccc(C)c4)cc3)CC2)cc1,8.7%,10.9%,9.57%
Cc1c(C)c2c(c(C)c1O)CC[C@](C)(C(=O)NC1CCC(CN3CCC(c4c[nH]c5ccccc45)CC3)CC1)O2 (some centres undefined),-0.89% and 2.73%,2.05% and 2.37%,-1.4% and -1.2%
CN1CC=C(c2c[nH]c3ccc(C(=O)c4nccs4)cc23)CC1,-1.82%,-1.47%,-1.62%
CC(Cc1ccc(NC(=O)CCCc2ccccc2)cc1)NCCc1cccc(Cl)c1 (centres undefined),1.2%,0.72%,2.44%
CC[C@H]1CN2CC[C@@H]1C[C@H]2[C@H](O)c1cc(-c2cc(Cl)cc(Cl)c2)nc2ccc(OC)cc12,2.83%,2.24%,1%
NC1=NC2(CCCC2)N(c2ccc(Cl)cc2)C(N)=N1,3.05%,4.23%,3.83%
O=C(/C=C/c1cc(F)c(F)cc1F)N1CCC(CN2CCC(c3c[nH]c4ccccc34)CC2)CC1,0.47%,1.36%,0.46%
COCC(=O)N(Cc1cccc(-c2ccc(CNCCc3ccccc3)cc2)c1)C1CCN(Cc2ccccc2)CC1,3.83%,5.42%,2.98%
COc1ccc(CC(C)NCC(O)c2cccc(Cl)c2F)cc1 (centres undefined),1.96%,-0.19%,0.32%
O=C(NC1CCC(CN2CCC(c3c[nH]c4ccccc34)CC2)CC1)c1csc(-c2ccc(C(F)(F)F)cc2Cl)n1 (centres undefined),10.1%,9.77%,10.2%
COC(=O)c1ccc(CC(C)NCC(O)c2cc(Cl)c(N)c(Cl)c2)cc1 (centres undefined),1.96%,2.46%,2.16%
O=C(/C=C/c1ccc(Cl)c(Cl)c1)NCC1CCC(CN2CCC(c3c[nH]c4ccccc34)CC2)CC1 (centres undefined),2.37%,-3.01%,1.76%
Fc1ccc(N(c2nc(-c3cc(F)cc(C(F)(F)F)c3)cs2)C2CCNCC2)cc1,-1.03%,-0.75%,-1.46%
O=C(NC1CCC(CN2CCC(c3c[nH]c4ccccc34)CC2)CC1)c1cc2ccccc2s1 (centres undefined),-1.97% and 2.46%,0.46% and 1.62%,-5.56% and 1.62%
Cc1cc(CN2CCN(CCOC(c3ccccc3)c3ccccc3)CC2)ccc1O,16%,13.2%,13.6%
CC(=O)C1(c2ccccc2)CCN(CCC2(c3ccc(Cl)c(Cl)c3)CN(C(=O)CC(C)C)CCO2)CC1 (centres undefined),-0.51%,0.43%,-2.67%
O=C(/C=C/c1ccc(Cl)c(Cl)c1)NCC1CCC(N2CCC(c3c[nH]c4ccccc34)CC2)CC1 (centres undefined),5.53%,11.2%,0.18%
Cc1cccc2[nH]cc(C3CCN(CC4CCC(NC(=O)/C=C/c5ccc(Cl)c(Cl)c5)CC4)CC3)c12 (centres undefined),0.63%,6.74%,0.15%
Cc1cc(O)cc2c(C3CCN(CC4CCN(C(=O)/C=C/c5ccc(Cl)c(Cl)c5)CC4)CC3)c[nH]c12,0.1%,-0.37%,0.13%
CN1CC=C(c2csc3ccc(NC(=O)Nc4ccc(-c5ccncc5)c(Cl)c4)cc23)CC1,0.03%,-0.33%,0.2%
COc1ccc(-c2ccccc2)cc1NC(=S)NC1CCC(CN2CCC(c3c[nH]c4ccccc34)CC2)CC1 (centres undefined),3.8% and 4.09%,2.57% and 3.78%,0.72% and 3.03%
COCC(=O)N(Cc1ccccc1-c1ccc(CNCCc2ccccc2)cc1)C1CCN(Cc2ccccc2)CC1,0.08%,0.27%,-3.2%
COc1ccc(OC)c(C(O)CNC(C)C)c1 (centres undefined),1.92%,2.47%,0.42%

# Reference: ChEMBL document CHEMBL3433997, “St. Jude Leishmania screening dataset” (2016)
